Laboratory results from PubChem BioAssay (NCI).
The panel holds about 83,000 compounds, 20% with a hit somewhere; the sample as a whole holds those more often.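 A percent growth of 40 corresponds to 60% growth inhibition; 0 means no net growth; -100 means all cells died. Active threshold: below 10.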 Values without a mark were called inactive. Calls of active or inactive are those of the source.

Key:
Assay in all cases: NCI-60 one-dose screen, 48 h (100 = growth as untreated, 0 = no growth, -100 = all killed)
Conditions in all cases: 10 µM unless noted
NCI-H23 lung = tested on: NCI-H23 lung
NCI-H322M lung = tested on: NCI-H322M lung
HOP-62 NSCLC = tested on: HOP-62 NSCLC
NCI-H460 lung = tested on: NCI-H460 lung
HOP-92 NSCLC = tested on: HOP-92 NSCLC
NCI-H522 lung = tested on: NCI-H522 lung
A549/ATCC NSCLC = tested on: A549/ATCC NSCLC
786-0 renal = tested on: 786-0 renal
COLO 205 colon = tested on: COLO 205 colon
DU-145 prostate = tested on: DU-145 prostate
K-562 leukemia = tested on: K-562 leukemia
MALME-3M melanoma = tested on: MALME-3M melanoma
MDA-MB-231 breast = tested on: MDA-MB-231 breast
RXF 393 renal = tested on: RXF 393 renal
SF-268 CNS = tested on: SF-268 CNS
SF-295 CNS = tested on: SF-295 CNS
SF-539 CNS = tested on: SF-539 CNS
UACC-257 melanoma = tested on: UACC-257 melanoma
M14 melanoma = tested on: M14 melanoma
HCT-15 colon = tested on: HCT-15 colon

SMILES	growth (NCI-H23 lung) [%]	growth (NCI-H322M lung)	growth (HOP-62 NSCLC)	growth (NCI-H460 lung)	growth (HOP-92 NSCLC)	growth (NCI-H522 lung)	growth (A549/ATCC NSCLC)	growth (786-0 renal)	growth (COLO 205 colon)	growth (DU-145 prostate) [%]	growth (K-562 leukemia)	growth (MALME-3M melanoma)	growth (MDA-MB-231 breast)	growth (RXF 393 renal)	growth (SF-268 CNS) [%]	growth (SF-295 CNS)	growth (SF-539 CNS)	growth (UACC-257 melanoma)	growth (M14 melanoma)	growth (HCT-15 colon)
O=NN(C(=O)NC1CCC(C(=O)O)CC1)C1CCC(C(=O)O)CC1 (stereo not given)	106	107%	104%	107%	98.8%	98.7%	106%	107%	115%	112	95%	104%	103%	106%	107	107%	103%	96.7%	104%	96.3%
CC(C)c1ccc(S(=O)(=O)NC(=O)NC2CCCC2)cc1	101	98%	100%	104%	107%	97.2%	87.7%	103%	108%	107	103%	97.1%	102%	115%	101	97.7%	96.1%	95.7%	-52.9% (active)	97.3%
O=C(Nc1ccc(F)c(Cl)c1)Nc1ccc(Cl)c(Cl)c1	86.1	102%	74.2%	76.9%	65.1%	66.4%	71.8%	87.2%	89%	88.4	15.4%	57.5%	76%	72.8%	88.1	36.6%	80.3%	84.1%	53.6%	53.1%
O=c1c2cc(F)ccc2sc2c(NCCCNCCO)nc3ccc(Cl)cc3c12	81.6	79.2%	61%	-53.8% (active)	36.8%	49.1%	57.7%	58.8%	3.05% (active)	37.7	-25.8% (active)	106%	22.5%	61.1%	47.9	91.3%	84.8%	97.9%	33.4%	51.2%
O=C1Nc2ccccc2/C1=C/c1ccc[nH]1	84.9	88%	78.8%	85.9%	104%	90.9%	92.9%	96.3%	106%	101	107%	94.5%	40.3%	80.5%	92.1	102%	86.6%	96.6%	89.8%	42.1%
COC(=O)/C(CCC=C(C)C)=C1\[C@@H](OC(C)=O)C[C@@]2(C)[C@H]1C[C@@H](O)[C@H]1[C@@]3(C)CC[C@H](NCCO)[C@@H](C)[C@@H]3CC[C@@]12C	97.7	101%	106%	105%	93.6%	99.9%	109%	98.7%	103%	104	94.8%	93%	106%	109%	104	101%	101%	107%	94.2%	103%
C#CCn1cc(C=C2C(=O)N(C)C(=O)N(C)C2=O)c2cc(Cl)ccc21	110	102%	107%	106%	107%	88.7%	120%	111%	122%	112	106%	97.9%	105%	103%	96.8	96.4%	94.5%	112%	108%	111%
CCOc1ccc2c(c1)CN(Cc1ccc(Cl)cc1)CO2	80.8	69.1%	-7.93% (active)	40.1%	43.4%	72.9%	18.7%	6.53% (active)	76.7%	38.3	57.2%	30.1%	35.2%	-3.87% (active)	24.9	-7.02% (active)	1.31% (active)	70.9%	55.6%	70%
Cc1ccc(S(=O)(=O)c2c(COC(=O)c3cccc(C)c3)c(-c3ccccc3)nn2C)cc1	94.5	-4.7% (active)	18.1%	102%	71.4%	-33.1% (active)	-32.7% (active)	106%	-95.9% (active)	116	-23% (active)	-47.5% (active)	14.3%	93.4%	68.3	54.7%	21.4%	83.5%	89.9%	62.2%
Cc1ccc2cccc(Oc3ccc(Nc4ncnc5onc(-c6ccccc6)c45)cc3)c2n1	87.9	88.2%	90.4%	73.5%	26.3%	72.2%	80.6%	101%	59.1%	94.4	76.7%	84.1%	72.2%	82.8%	91.4	88.1%	79.8%	89%	84%	43.4%
Cc1ccc(NCCNCC(O)CO)c2c(=O)c3ccccc3sc12 (stereo not given)	29.6	25.1%	20.3%	-66.3% (active)	-2.88% (active)	26.6%	-2.08% (active)	27.1%	-87.2% (active)	11.9	-13.4% (active)	-12.4% (active)	-15.9% (active)	13.8%	29.3	25.4%	47.3%	6.52% (active)	-71% (active)	-37.2% (active)
CCOc1cccc(/C=N/NC(=O)C(=O)Nc2cccc(C(F)(F)F)c2)c1O	43.4	30.7%	39.1%	15.2%	43.8%	-0.686% (active)	21.3%	23%	11.5%	39.8	21.7%	56.7%	31.7%	37.6%	35.4	10%	11.7%	5.14% (active)	13.2%	22.3%
O=C1c2ccccc2C(=O)c2c1ccc1[nH]c(CCl)nc21	15	62.5%	25.3%	1.46% (active)	32%	-31.5% (active)	43.8%	28.9%	29.1%	17.1	2.91% (active)	11.5%	37.4%	34.7%	24.9	65.2%	37.9%	28.8%	33.5%	-24.8% (active)
O=C(COc1cc(O)c2c(=O)cc(-c3ccccc3)oc2c1)Nc1ccccc1C(F)(F)F	46.1	62.2%	16.2%	-42.5% (active)	51.6%	46.6%	0.206% (active)	7.11% (active)	60.1%	52.7	49.2%	54.3%	9.62% (active)	63.4%	63.5	34.6%	35.2%	73.4%	70.6%	53.4%
O=c1cc(-c2ccccc2)oc2cc(OCc3cn(Cc4ccc(F)cc4)nn3)cc(OCc3cn(Cc4ccc(F)cc4)nn3)c12	29.2	43.5%	12.4%	2.98% (active)	-18% (active)	17.6%	23.2%	1.13% (active)	68.4%	40	45.5%	15.2%	9.1% (active)	-8.05% (active)	21.8	38.9%	-10.5% (active)	46.4%	56.8%	73.5%
